# Data: PubChem BioAssay AID1946 (Johns Hopkins Ion Channel Center, 2009)
# In all, about 2,400 compounds went through this assay and about 180 (7.5%) were called active.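 How the source made its calls: active means readout below zero, meaning a drop past 3 SD under the dofetilide-free negative control mean; inactive means the rest.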 Only a selection was taken, and actives are over-represented in it overall.
# Target: Potassium voltage-gated channel subfamily KQT member 2 (Rattus norvegicus) (UniProt O88943)
# Assay: rat KCNQ2 channel inhibition by compounds alone, confirmation, counter-screen for hERG block protector project, cell-based, CHO, FluxOR thallium flux (AID 1946)
# Details: CHO-KCNQ2 cells, FluxOR thallium flux fluorescence; at 10 µM; active compounds read low; zero marks the 3-SD hit cutoff
# Chain of Potassium voltage-gated channel subfamily KQT member 2 (Rattus norvegicus) (O88943 whole entry, looked up): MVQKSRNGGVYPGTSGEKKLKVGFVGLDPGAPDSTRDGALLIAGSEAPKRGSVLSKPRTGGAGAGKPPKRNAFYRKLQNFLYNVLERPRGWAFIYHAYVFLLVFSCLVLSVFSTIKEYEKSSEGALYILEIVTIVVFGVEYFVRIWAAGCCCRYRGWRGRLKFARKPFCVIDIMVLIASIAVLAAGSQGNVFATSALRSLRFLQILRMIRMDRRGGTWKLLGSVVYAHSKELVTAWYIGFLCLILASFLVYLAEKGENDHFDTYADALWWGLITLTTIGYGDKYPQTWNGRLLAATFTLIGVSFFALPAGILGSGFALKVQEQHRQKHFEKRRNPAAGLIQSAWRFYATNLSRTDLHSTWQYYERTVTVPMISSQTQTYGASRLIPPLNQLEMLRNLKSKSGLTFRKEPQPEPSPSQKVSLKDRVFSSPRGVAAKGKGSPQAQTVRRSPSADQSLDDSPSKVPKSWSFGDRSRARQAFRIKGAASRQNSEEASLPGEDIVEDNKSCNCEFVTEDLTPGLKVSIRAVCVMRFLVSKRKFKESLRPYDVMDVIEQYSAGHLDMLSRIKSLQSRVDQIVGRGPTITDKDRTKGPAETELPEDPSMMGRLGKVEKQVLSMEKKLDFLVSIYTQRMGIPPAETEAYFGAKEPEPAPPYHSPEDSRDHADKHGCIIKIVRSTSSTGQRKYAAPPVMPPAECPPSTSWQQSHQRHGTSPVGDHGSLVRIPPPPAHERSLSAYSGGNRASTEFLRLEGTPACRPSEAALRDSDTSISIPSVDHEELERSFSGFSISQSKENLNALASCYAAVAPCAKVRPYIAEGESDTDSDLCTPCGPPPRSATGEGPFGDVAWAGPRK
row,Compound,activity change vs negative control
1,O=C(Nc1ccc(N2CCOCC2)cc1)c1ccc(S(=O)(=O)N2CCCCC2)cc1,10.5% (inactive)
2,Cc1c(Cl)cccc1NC(=S)N=Nc1c(O)n(CN2CCOCC2)c2ccccc12,28.6% (inactive)
3,Cc1cc(C)c(-c2cc(NC(=O)COC(=O)c3ccc(NC(=O)CC#N)cc3)n(-c3ccccc3)n2)cc1C,7.4% (inactive)
4,O=C(CN1CCCCCC1)Nc1ccc(Oc2ccccc2)cc1,3.4% (inactive)
5,CCCCC(=O)Nc1ccc(NCc2ccc(C)s2)cc1,66.2% (inactive)
6,COc1ccc(-n2nc(C)cc2Nc2ccccc2C(=O)O)cc1,43.7% (inactive)
7,CNC(=S)Nc1sc2c(c1C(=O)OC)CCC2,31.9% (inactive)
8,CC(Oc1ccc(Br)cc1Br)C(=O)Nc1cccnc1 (stereo not given),7.4% (inactive)
9,O=C(NC(=S)N1CCCC1)c1ccc(Cl)cc1,26.1% (inactive)
10,COc1cc(/C=C2/C(=O)NN(c3ccc(Cl)c(Cl)c3)C2=O)cc([N+](=O)[O-])c1O,10.8% (inactive)
11,O=c1c2cc(Cl)ccc2nc(-c2ccc([N+](=O)[O-])cc2)n1O,54.4% (inactive)
12,Cc1nc(SCC(=O)NCC2CCCO2)c2c3c(sc2n1)CCCC3 (stereo not given),32.5% (inactive)
13,O=C(NC(=S)Nc1cc(C(F)(F)F)ccc1N1CCOCC1)c1ccco1,11.7% (inactive)
14,Cc1c(N2C(=O)/C(=C\c3ccccc3O)SC2=S)c(=O)n(-c2ccccc2)n1C,90% (inactive)
15,Cc1cccc(Cn2c(O)c(N=NC(=S)Nc3ccccc3F)c3ccccc32)c1,5.5% (inactive)
16,CCn1c(SCC(=O)NC(=O)NCc2ccco2)nc2sc(C)c(C)c2c1=O,43.3% (inactive)
17,CC1CCc2sc(-c3n[nH]c(=S)o3)cc2C1 (stereo not given),35.3% (inactive)
18,COc1ccc(CCNC(=O)c2ccc3c(c2)OCO3)cc1,5% (inactive)
19,CNC(=O)CSc1nnc(-c2ccco2)n1-c1ccccc1,7% (inactive)
20,CC1CN(C(=S)NC(=O)c2ccc(Cl)cc2)CC(C)O1 (stereo not given),28.2% (inactive)
21,O=C(NC(=S)N1CCN(c2ccccc2)CC1)c1ccccc1,33.2% (inactive)
22,COc1ccc(NC(=O)CSCC(=O)Oc2c(OC)cccc2OC)cc1,-7.6% (active)

row,Compound,activity change vs negative control
1,CCCN(Cc1ccccc1)C(=S)NC(=O)c1ccccc1[N+](=O)[O-],120% (inactive)
2,C/C(O)=C/c1nc2ccccc2[nH]c1=O,-2% (active)
3,CCc1nnc(NC(=O)CSc2nc(-c3ccccc3)cc(-c3ccc(OC)cc3)c2C#N)s1,5.3% (inactive)
4,O=C(Nc1cccn(Cc2c(Cl)cccc2Cl)c1=O)c1ccccc1Cl,-1.1% (active)
5,COc1ccc(S(=O)(=O)Nc2cccnc2)cc1,-2.7% (active)
6,Cc1ccc(C2c3c(-c4ccccc4O)n[nH]c3C(=O)N2Cc2ccncc2)cc1 (stereo not given),10.7% (inactive)
7,C=CCn1c(O)c(N=NC(=S)Nc2ccc(OC)c(Cl)c2)c2ccccc21,18.3% (inactive)
8,Cc1cc(Cl)ccc1OC(C)C(=O)NCCc1ccc2c(c1)OCCO2 (stereo not given),-9.4% (active)
9,C/C(=N\NC(N)=S)c1cccnc1,-3.2% (active)
10,Cc1ccc(/C=C/C(=O)c2ccccc(=O)c2O)c(C)c1,63.1% (inactive)
11,O=C(N/N=C/c1ccc2cccc(OCc3ccccc3)c2n1)c1ccc(Br)cc1,12% (inactive)
12,CCOc1ccc2nc(N3C(=O)/C(=C/c4ccc(Cl)cc4)NC3=S)sc2c1,6.5% (inactive)
13,Cn1c(O)c(N=NC(=S)Nc2ccccc2F)c2cc(S(=O)(=O)N3CCOCC3)ccc21,4% (inactive)
14,Cc1c(C(=O)NNC(=O)c2ccncc2)oc2ccc(Br)cc12,-1.5% (active)
15,Cc1cccc(NC(=O)CN2C(=O)S/C(=C\c3cccn3-c3cccc(C(=O)O)c3)C2=O)c1,5.2% (inactive)
16,C/C(=N/NC(=O)c1cc2ccccc2cc1O)c1ccco1,87.3% (inactive)
17,CCOC(=O)c1sc2ncnc(NCc3ccco3)c2c1C,66.3% (inactive)
18,CCOc1cc(N2CCOCC2)c(OCC)cc1NC(=O)Cn1nc(C)c([N+](=O)[O-])c1C,12.9% (inactive)
19,COc1ccccc1C(=O)NNC(=O)C(=O)NCc1ccccc1,41.8% (inactive)
20,C=CCc1cccc(C2Nc3ccccc3C(=O)N2O)c1O (stereo not given),19% (inactive)
21,CCOC(=O)c1sc2nc(C)[nH]c(=S)c2c1C,32.7% (inactive)
22,C=CCN(CC=C)C(=S)NC(=O)Cc1cccc2ccccc12,25.1% (inactive)

row,Compound,activity change vs negative control
1,Cn1cnnc1SCC(=O)NCc1ccccc1,-1.1% (active)
2,Cc1ccc(C(=O)NC(=S)N(C)C2CCCCC2)cc1Br,17.4% (inactive)
3,CCC1(C)Cc2c(sc3nc(SC)[nH]c(=S)c23)CO1 (stereo not given),131% (inactive)
4,COc1cccc(C(=O)NNC(=O)C(=O)Nc2ccc(C)cc2)c1,99.7% (inactive)
5,Cc1nc2ccc(C(=O)O)cc2[nH]1,11.1% (inactive)
6,CCC1CCCCN1C(=S)NC(=O)c1cccc([N+](=O)[O-])c1 (stereo not given),55.4% (inactive)
7,Cc1nc(NCc2cccnc2)c2c3c(sc2n1)CC(C)CC3 (stereo not given),49.7% (inactive)
8,Cc1ccc(/C=N/N2C(=O)c3ccccc3NC2c2ccc(C)cc2)cc1 (stereo not given),-1.1% (active)
9,CCSc1nc(=S)cc(C)[nH]1,78.1% (inactive)
10,Cc1cccc(NC(=S)NC(=O)c2ccc(Br)o2)c1,69.7% (inactive)
11,O=C(COc1ccc([N+](=O)[O-])cc1)Nc1cccnc1,-4.2% (active)
12,O=C(NC(=S)NCCc1ccccc1)c1cccc(Cl)c1,5.4% (inactive)
13,COCCNC(=O)C(c1ccc(C)o1)N(Cc1ccc(OC)cc1)C(=O)Cn1nnc2ccccc21 (stereo not given),33.6% (inactive)
14,CC(C)NC(=O)Nc1n[nH]c(Nc2ccc(Cl)cc2)n1,34.6% (inactive)
15,Cc1ccc(/C=C(\NC(=O)c2ccccc2)C(=O)N2CCCCC2)cc1,-1.3% (active)
16,CN(C(=S)NC(=O)c1ccc(Cl)cc1)C1CCCCC1,26.3% (inactive)
17,COc1cc(C2C(C#N)=C(N)Oc3c2ccc2ccccc32)ccc1OCC(=O)Nc1ccc(C)cc1 (stereo not given),-0.6% (active)
18,COc1cccc(C(=O)NNC(=O)C(=O)Nc2ccc(C)c(Cl)c2)c1,98.2% (inactive)
19,O=C(C1CCN(S(=O)(=O)c2cc(Cl)ccc2Cl)CC1)N1CCOCC1,1.9% (inactive)
20,NC(=O)CSc1nc2ccccc2c(=O)n1CCc1ccccc1,7.8% (inactive)
21,CC1=NN(C(=O)c2ccc(Cl)cc2)C(O)(c2ccccc2)C1 (stereo not given),16% (inactive)
